For orientation: inhibition means the change of the read-out against control, counted positive when it falls.

The whole screen tested about 1,000 compounds, of which about 200 (20%) were called active. Only a sample is shown. Entries with a potency or affinity are not part of this list. Values without a mark were called inactive. Rule as the data show it: active = inhibition above about 55%; inactive = the rest.

Dual specificity protein phosphatase 3 (Homo sapiens), sequence (P51452 whole entry, looked up): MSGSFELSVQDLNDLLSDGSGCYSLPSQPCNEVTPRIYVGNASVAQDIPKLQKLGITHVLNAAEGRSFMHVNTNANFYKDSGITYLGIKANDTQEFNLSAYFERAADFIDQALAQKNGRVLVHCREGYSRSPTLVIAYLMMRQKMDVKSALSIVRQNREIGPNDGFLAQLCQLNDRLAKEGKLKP

The assay concerns the target Dual specificity protein phosphatase 3 (Homo sapiens) (UniProt P51452). Description: VHR1 phosphatase inhibitors, biochemical (AID 1878). Particulars: recombinant VHR phosphatase, fluorogenic substrate; at 13.3 µM; stronger effect = higher value.
On to `Cc1nc([N+](=O)[O-])cn1Cc1cccc2ccccc12`, for which the inhibition is -13.3%.

Take `COc1ccccc1CCNC(=O)c1cc(-c2ccncc2)nc2ccc(Br)cc12`: the inhibition is 70.1% (active).

Take `CCn1c(=O)n(CC)c2cc(N3CCCC3)c(NC(=O)c3ccccc3F)cc21`: the inhibition was -2.4%.

As for `O=[N+]([O-])c1cccc(S(=O)(=O)N2CCN(c3ccccn3)CC2)c1`, the inhibition is -9.5%.

Regarding `O=C(O)c1ccc(NC(=S)NC(=O)C(c2ccccc2)c2ccccc2)cc1`, the inhibition was -6.3%.

Consider `Cc1cc(=O)oc2c3c(cc(OCC(=O)NCC(=O)N[C@H](C(=O)O)C(C)C)c12)OC(C)(C)CC3`, for which the inhibition is 9.6%.

As to `COc1cc(C(=O)NCCC(=O)NCc2c(F)cc(F)cc2F)cc(OC)c1OC`, the inhibition is 21.2%.

As for `Cn1c(=O)c2[nH]c(N3CCCCC3)nc2n(C)c1=O`, the inhibition was 6.6%.

Turning to `Cc1cc2nc(/C=C/c3nc4cc(C)c(C)cc4[nH]3)[nH]c2cc1C`, the inhibition is 82.4% (active).

With `COc1ccc(/C=N\NC(=O)c2cc(O)c(O)c(O)c2)cc1CN1CCN(c2ccc(F)cc2)CC1`, the inhibition is -34.7%.

`CN(CCCNC(=O)c1ccccc1F)CCCNC(=O)c1ccccc1F`: the inhibition was 15.1%.

As to `CCC1CN(C(=O)NCc2ccc(F)cc2)c2ccccc2O1` (centres undefined), the inhibition was 7.8%.

`CCCCNC(=O)c1cn(C)c2ccc(S(=O)(=O)N3CCCC3)cc2c1=O`: the inhibition was -4%.

On to `Cc1ccc(/C=C2/Sc3ccc(C(=O)NCc4ccccn4)cc3NC2=O)cc1`, for which the inhibition is 93.9% (active).

`CCOc1ccc(C(=O)N2CCN(CCc3ccccc3)CC2)cc1OCC`: the inhibition is 1.8%.

For `COc1ccc2nc(C)cc(SCC(=O)N/N=C/c3c(OC)ccc4ccccc34)c2c1`, the inhibition was 92% (active).

With `c1ccc(-c2nnsc2-c2ccccc2)cc1`, the inhibition was -7.8%.

With `COc1cc(C(=O)OC2C[C@H]3CC[C@@H](C2)N3C)ccc1O` (some centres undefined), the inhibition is -1.1%.

Take `Cc1ccc(OCC(=O)Nc2ccc(C(N)=O)cc2)cc1`: the inhibition is 19.4%.

`CCOCCn1c2ccccc2c2nc3ccccc3nc21`: the inhibition was -4.2%.

With `CCC1CCCCN1CCCNC(=O)c1ccc2c(c1)NC(=O)CN2C` (centres undefined), the inhibition is -26.5%.

For the compound `O=C(Nc1cccc2ncccc12)c1ccccc1F`, the inhibition is -0.8%.

In the case of `CC(NC(=O)COc1ccc(/C=N/NC(=O)CO)cc1)c1ccccc1` (centres undefined), the inhibition is 1.2%.

Consider `CN1C=CC=C/C1=C1/SC(=S)N(Cc2ccccc2)C1=O`, for which the inhibition is -8%.

With `N#C/C(=C\c1ccc(-c2ccc(C(=O)O)cc2)o1)C(=O)Nc1ccc(F)cc1`, the inhibition is 82.2% (active).

Take `COC(=O)c1sccc1NC(=O)Nc1ccc(C)cc1C`: the inhibition was -7.1%.

`CCN1CCN(CC(=O)Nc2nc3ccc(C)cc3s2)CC1`: the inhibition is -5.5%.

On to `CC(=O)/C=C\c1cn(-c2ncc(C(F)(F)F)cc2Cl)c2ccccc12`, for which the inhibition was -0.4%.

`Cc1ccc(CC(=O)NC2CCN(C)CC2)cc1`: the inhibition was 21.9%.

Consider `COCCN(C(=O)c1ccc(OC2CCN(S(=O)(=O)N(C)C)CC2)cc1)C(C)C`, for which the inhibition is -6.4%.

As to `O=C(CCCN1C(=O)C(c2ccccc2)Oc2cccnc21)Nc1ccccc1Cl` (centres undefined), the inhibition is 4.6%.

In the case of `O=C(NCc1ccc(F)cc1)C1CCN(S(=O)(=O)c2cccc3nonc23)CC1`, the inhibition is 4.8%.

`CCOc1cc(/C=C(/C#N)C(=O)Nc2ccc(OC)cc2)ccc1OCc1ccc(C(=O)O)cc1`: the inhibition is 90.9% (active).

As to `CC(C)c1ccc(N2C(=NC(=O)C3CCCO3)SC3CS(=O)(=O)CC32)cc1` (centres undefined), the inhibition was 11.9%.

Take `O=c1c2c(-c3cccc([N+](=O)[O-])c3)ccnc2[nH]n1-c1ccccc1`: the inhibition is 74.2% (active).

Regarding `N#C/C(=C\c1ccc(OCc2ccc(Br)cc2)cc1)C(=O)Nc1cccc(C(=O)O)c1`, the inhibition was 87.5% (active).

As for `CCCc1c(C(=O)N/N=C(\C)CCc2ccccc2)nnn1-c1nonc1N`, the inhibition was 1.7%.

Regarding `Cc1ccc(Oc2coc3cc(O)ccc3c2=O)cc1`, the inhibition is 1%.

As for `CN(C)C(=O)OCC1COc2ccccc2O1` (centres undefined), the inhibition is 0.1%.

Turning to `COc1ccccc1CNC(=O)C1Cc2cc(S(=O)(=O)N3CCCCC3)ccc2N1C(C)=O` (centres undefined), the inhibition is 28.1%.

Consider `N#Cc1c(N2CCCC2)nc(N)c2c(N)nc(N3CCCC3)cc12`, for which the inhibition was 78.3% (active).

Consider `O=C(O)C1Nc2c(O)cc(Cl)c([N+](=O)[O-])c2C2C=CCC12` (centres undefined), for which the inhibition is 92.7% (active).

Regarding `O=C(c1ccc(CS(=O)c2ccccc2Cl)o1)N1CCN(c2ccccc2)CC1` (centres undefined), the inhibition is 2.8%.

Consider `CC1CCCCN1C(=O)CCC(=O)Nc1nnc(C2CCCCC2)s1` (centres undefined), for which the inhibition is -7.6%.

Consider `Cc1cc(C(=O)O)ccc1-c1ccc(/C=C2\SC(=O)N(CC(=O)Nc3ccc4c(c3)OCO4)C2=O)o1`, for which the inhibition was 96.8% (active).

`CSCC(C)N1CCC(N2CCC(C(=O)NCc3ccccn3)CC2)CC1` (centres undefined): the inhibition was -9.9%.

In the case of `CCc1ccc(-c2cc(C(=O)NN3CCOCC3)c3ccccc3n2)s1`, the inhibition was -11.9%.

On to `O=C(Cn1c2ccccc2c2nc3n(c(=O)c21)CCS3)N1CCCC1`, for which the inhibition was -3.8%.

For the compound `Cn1c(=O)oc2cc(S(=O)(=O)NCCC(=O)NCc3ccccc3Cl)ccc21`, the inhibition was 14.6%.

For the compound `Cc1ccc2nc(NC(=O)CCCc3nc4ccccc4s3)sc2c1`, the inhibition is -0.6%.

For `O=C(O)c1ccc(N2C(=O)/C(=C/c3ccc(-c4ccc([N+](=O)[O-])cc4)o3)C=C2c2ccccc2)cc1`, the inhibition was 99% (active).

Consider `CC(Cc1ccccc1)N1C(=O)c2ccccc2C1=O` (centres undefined), for which the inhibition was -2.4%.

Take `Cc1ccc(NC(=O)CN2C(=O)S/C(=C/c3ccc(-c4cccc(C(=O)O)c4)o3)C2=O)cc1`: the inhibition is 93.9% (active).

For the compound `C=CCC(=O)NC1CC(C)(C)Cc2c1cnn2-c1ccc(C)cc1` (centres undefined), the inhibition is -12.1%.

Turning to `CCCCN(C)CCNC(=O)CCn1nc(-c2ccc(C)cc2)ccc1=O`, the inhibition is 49.7%.

Regarding `COc1ccc(CN(C)C(=O)c2cccc(NS(=O)(=O)c3ccccc3)c2)cc1F`, the inhibition is 6%.

On to `O=C(Cn1c(=O)c2c3c(sc2n(Cc2ccccc2)c1=O)CCCC3)NCCO`, for which the inhibition was -0.2%.

As for `CCc1nn(CC(=O)N2CCN(c3cc(C)ccc3C)CC2)c(=O)c2cc3occc3n12`, the inhibition is 4.7%.

Consider `O=C(NC1=NN(c2ccccc2)CC1)Nc1ccccc1F`, for which the inhibition is -3.5%.

(Values after PubChem BioAssay AID1878 (Sanford-Burnham Center for Chemical Genomics, 2009).)
